Each structure is given as a SMILES string. “And” between values parts separate entries of the source, which are not always exact repeats. Equal values may be shown once. Records with an inconclusive call do not appear. The source holds several records for some structures; these can differ, active in one and inactive in another. The source made the active and inactive calls. Rule for the calls: active = hit-call score of the fitted dose curve at least 0.9, where 1 is the maximum; inconclusive = response in the unintended direction; inactive = score below 0.9.

This passage reports outcome and AC50 results from PubChem BioAssay (EPA / NIEHS).

Cellular tumor antigen p53 (Homo sapiens), sequence (P04637 whole entry, looked up): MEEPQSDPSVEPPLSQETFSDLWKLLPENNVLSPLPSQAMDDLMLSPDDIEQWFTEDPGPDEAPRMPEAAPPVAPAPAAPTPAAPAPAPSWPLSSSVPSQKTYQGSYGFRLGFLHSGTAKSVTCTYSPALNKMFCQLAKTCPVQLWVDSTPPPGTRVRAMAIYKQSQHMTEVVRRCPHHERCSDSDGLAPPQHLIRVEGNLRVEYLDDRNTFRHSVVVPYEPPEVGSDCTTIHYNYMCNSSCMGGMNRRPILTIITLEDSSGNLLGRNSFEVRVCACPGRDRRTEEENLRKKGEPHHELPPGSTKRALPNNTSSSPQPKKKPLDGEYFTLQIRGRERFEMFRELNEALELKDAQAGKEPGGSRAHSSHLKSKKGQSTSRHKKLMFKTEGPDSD

The target in the first experiment is Cellular tumor antigen p53 (Homo sapiens) (UniProt P04637). Kind of experiment: TOX21_p53_BLA_p5_ratio: Tox21 HCT-116 p53 Agonism Beta-lactamase Assay, Ratio, Phase 5 (AID 2283599). Summed up:
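Beta-lactamase reporter ratio (blue 460 nm over green 530 nm, 405 nm excitation) after 2 h CCF4-AM loading, in HCT-116 cells exposed 16 h at 37 C to compounds pinned at 217-fold dilution. Increases relative to DMSO baseline scored.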
On to `c1ccc(N=Nc2ccccc2)cc1`, for which the result was inactive.

Consider `Clc1ccc(C(c2ccc(Cl)cc2)C(Cl)(Cl)Cl)cc1`, for which the AC50 (as a rule, the midpoint of the concentration-response curve, whichever way the signal moves) is 82.5 µM (active) and 43.3 µM (active); the outcome was inactive.

For the compound `O=Cc1ccco1`, the outcome was inactive.

With `Nc1cc(Cl)cc(C(=O)O)c1Cl`, the result was inactive.

On to `Nc1ccc(Oc2ccc(N)cc2)cc1`, for which the outcome was inactive.

As to `O=C1CCCO1`, the result was inactive.

For the compound `CC(C)N(Cc1ccccc1)C(=O)C(C)(C)C`, the result was inactive.

For the compound `Clc1ccc(C(c2ccc(Cl)cc2)C(Cl)Cl)cc1`, the AC50 is 89.8 µM (active) and 85.4 µM (active).

For the compound `c1ccc2c(c1)-c1cccc3cccc-2c13`, the result was inactive.

For `C1=Cc2cccc3cccc1c23`, the result was inactive.

On to `c1ccc2c(c1)oc1ccccc12`, for which the outcome was inactive.

Turning to `CCC[CH2][Sn]([Cl])([CH2]CCC)[CH2]CCC`, the AC50 is 36.5 µM (active) and 31.8 µM (active).

Consider `c1ccc(NNc2ccccc2)cc1`, for which the outcome was inactive.

As for `CN(C)c1ccc(C(=O)c2ccc(N(C)C)cc2)cc1`, the concentration at half-maximal activity (AC50) is 690 nM (active) and 351 nM (active).

On to `CCCCC(CC)COC(=O)c1ccc(C(=O)OCC(CC)CCCC)c(C(=O)OCC(CC)CCCC)c1` (stereo not given), for which the outcome was inactive.

Take `CN(C)C(=O)Nc1ccc(Cl)cc1`: the outcome was inactive.

`Cc1ccc(N)cc1`: the outcome was inactive.

On to `Nc1ccc([N+](=O)[O-])cc1`, for which the outcome was inactive.

For the compound `CC(O)CCO` (stereo not given), the outcome was inactive.

For the compound `Oc1ccc2ccc3cccc4ccc1c2c34`, the result was inactive.

As to `C[N+](C)(C)CC1CO1` (stereo not given), the outcome was inactive.

Turning to `Cc1ccc([N+](=O)[O-])cc1`, the result was inactive.

Test system in another experiment: not listed separately
Nature of the experiment: TOX21_p53_BLA_p5_viability: Viability Assessment in the Tox21 HCT-116 p53 Agonism Beta-lactamase Assay, Phase 5 (AID 2283600). The method, boiled down: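 After the 460/530 nm beta-lactamase measurement, the wells received an ATP-detection luciferase reagent; signal was read 30 min later at RT. Compound treatment lasted 16 h on cells pre-incubated 5 h post-seeding.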
`ClCCOCCCl`: the compound was called inactive.

For `Clc1ccc(C(c2ccc(Cl)cc2)C(Cl)(Cl)Cl)cc1`, the AC50 is 68.3 µM (active) and 31.9 µM (active); the compound was classed as inactive.

`Nc1cc(Cl)cc(C(=O)O)c1Cl`: the call was inactive.

Take `Nc1ccc(Oc2ccc(N)cc2)cc1`: the compound was classed as inactive.

Turning to `O=C1CCCO1`, the compound was called inactive.

`COC(=O)c1ccccc1N`: the call was inactive.

For the compound `Clc1ccc(C(c2ccc(Cl)cc2)C(Cl)Cl)cc1`, the concentration at half-maximal activity (AC50) was 81.2 µM (active) and 73.1 µM (active).

On to `C1=Cc2cccc3cccc1c23`, for which the compound was classed as inactive.

Consider `c1ccc2c(c1)oc1ccccc12`, for which the compound was classed as inactive.

`CCC[CH2][Sn]([Cl])([CH2]CCC)[CH2]CCC`: the AC50 is 1.52 µM (active).

In the case of `CN(C)c1ccc(C(=O)c2ccc(N(C)C)cc2)cc1`, the compound was classed as inactive.

In the case of `CN(C)C(=O)Nc1ccc(Cl)cc1`, the compound was classed as inactive.

`Cc1ccc(N)cc1`: the outcome was inactive.

As for `Nc1ccc([N+](=O)[O-])cc1`, the outcome was inactive.

For the compound `CC(O)CCO` (stereo not given), the compound was called inactive.

As to `Oc1ccc2ccc3cccc4ccc1c2c34`, the outcome was inactive.

Turning to `C[N+](C)(C)CC1CO1` (stereo not given), the call was inactive.

Regarding `Cc1ccc([N+](=O)[O-])cc1`, the result was inactive.

The target of a further experiment is Cellular tumor antigen p53 (Homo sapiens) (UniProt P04637). Kind of experiment: TOX21_p53_BLA_p4_ratio: Tox21 HCT-116 p53 Agonism Beta-lactamase Assay, Ratio, Phase 4 (AID 2283601). Summed up:
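Signal is the blue/green (460nm/530nm) ratio of cleaved versus uncleaved CCF4-AM substrate, read after 2 h substrate loading. Cells were HCT116 carrying the p53-responsive beta-lactamase reporter, dosed 16 h at 37C, 5% CO2; CellTiter-Glo measured in parallel.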
Take `c1ccc(N=Nc2ccccc2)cc1`: the outcome was inactive.

For the compound `[As]#[In]`, the outcome was inactive.

As to `O=Cc1ccco1`, the outcome was inactive.

Turning to `c1ccc2c(c1)-c1cccc3cccc-2c13`, the outcome was inactive.

Take `c1ccc2c(c1)oc1ccccc12`: the result was inactive.

With `CCC[CH2][Sn]([Cl])([CH2]CCC)[CH2]CCC`, the AC50 was 27.7 µM (active) and 25.6 µM (active).

`CC(C)(O)c1cnn2c(-c3ccc(F)c(-c4c(F)cccc4C#N)c3)cnc2n1`: the outcome was inactive.

Turning to `c1ccc(NNc2ccccc2)cc1`, the result was inactive.

As for `Cc1ccc(N)cc1`, the outcome was inactive.

Take `Nc1ccc([N+](=O)[O-])cc1`: the outcome was inactive.

For the compound `CC(O)CCO` (stereo not given), the outcome was inactive.

As for `CCCCCCCCCCCCCN1CC(C)OC(C)C1` (stereo not given), the outcome was inactive.

In the case of `C[N+](C)(C)CC1CO1` (stereo not given), the outcome was inactive.
